Sampled rows, rich in hits. Any-hit rate of the full collection: about 3.2%.
TMEM16A inh: TMEM16A chloride channel inhibitors, primary screen, cell-based, HTS; normalized B-score (activity score, 25-100; higher = stronger inhibition) at 10 µM; HEK293 TMEM16A/YFP iodide influx fluorescence, ionomycin; AID 588511, 2011; actives 1.2% (n = 310,000);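 active = ratio plate-corrected score three or more library SD toward inhibition, starting fluorescence score within five deviations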;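 note: score derived from kinetic fluorescence span divided by baseline fluorescence per well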
ANO1 activ: TMEM16A chloride channel activators or potentiators, primary screen, cell-based, HTS; Anoctamin-1 (Mus musculus), Q8BHY3; HEK293 TMEM16A/YFP-H148Q/I152L, iodide quench fluorescence; stronger effect = lower value; B-score at 10 µM; actives 0.3% (n = 340,000);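 active = fluorescence-ratio B-score plate-corrected deviation score at least 3 library SD below zero, with starting fluorescence score within 5 deviations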;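 note: channel opened by trigger with iodide after compound preincubation; score built on the fluorescence ratio of max minus min over baseline; more negative score means more quench and so TMEM16A activation or potentiation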
CHT PAM: CHT positive allosteric modulators, primary screen, cell-based, membrane potential dye, choline EC20. CHT-expressing cells; stronger effect = higher value; LV-AA mutant CHT in HEK293 cells. B-score at 10 µM. actives 0.49% (n = 310,000). AID 488977, 2010;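 active = initial fluorescence not abnormally high and integrated response B-score, plate-corrected, over 3 SD above library mean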
Kir21 block: inhibitors of mouse Kir2.1 inward-rectifier potassium channel. actives 0.85% (n = 310,000). AID 1672, 2009. Inward rectifier potassium channel 2 (Mus musculus), P35561. HEK293-Kir2.1, FluxOR thallium flux fluorescence; stronger effect = lower value. B-score at 10 µM;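 active = fluorescence ratio B-score at or below minus 3 SD of library scores, with starting-brightness B-score within 2 SD, cut at about -4.2 in these data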;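 note: channel flux triggered by added potassium and thallium sulfate stimulus; B-score of peak minus minimum fluorescence over baseline after thallium stimulus; more negative B-score means stronger Kir2.1 block with less thallium influx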
Target sequence (P35561 whole entry, looked up): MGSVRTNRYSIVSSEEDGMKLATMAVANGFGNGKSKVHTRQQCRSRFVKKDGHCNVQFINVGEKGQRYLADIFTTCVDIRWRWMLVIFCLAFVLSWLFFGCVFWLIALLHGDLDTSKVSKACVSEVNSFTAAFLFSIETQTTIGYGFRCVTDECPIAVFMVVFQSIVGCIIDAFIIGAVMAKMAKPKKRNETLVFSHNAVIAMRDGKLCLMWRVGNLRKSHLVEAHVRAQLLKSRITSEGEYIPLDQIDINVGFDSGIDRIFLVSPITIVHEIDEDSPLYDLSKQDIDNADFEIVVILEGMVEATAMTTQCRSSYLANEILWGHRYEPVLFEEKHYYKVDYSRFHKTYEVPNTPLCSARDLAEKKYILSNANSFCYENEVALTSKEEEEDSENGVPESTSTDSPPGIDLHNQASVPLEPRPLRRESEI
Rce1 inhib: yeast Rce1p protease inhibitors, primary screen, biochemical, fluorescence, cell-free homogeneous; yeast membranes, quenched prenylated peptide cleavage fluorescence; calls only; actives 0.27% (n = 290,000); AID 2563, 2010;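 active = fall in fluorescence gain of 50% or more versus controls, with final raw signal at or below 3038400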;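 note: plate controls were neutral control wells for no effect and wells lacking membranes for full effect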
CHT block: inhibitors of human choline transporter CHT | High affinity choline transporter 1 (Homo sapiens), Q9GZV3 | CHT-expressing cells, membrane potential dye, choline response; stronger effect = lower value | B-score at 10 µM | actives 0.86% (n = 310,000) | AID 488975, 2010;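 active = B-score over 3 SD under the library average, and starting fluorescence ratio not unusually high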;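 note: choline stimulus applied at its EC90 after an EC20 pre-addition; B-score computed on integrated fluorescence ratio after choline addition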
An asterisk follows results filed as active; i = inactive; nt = not tested or not shown; + = active, no number.

SMILES	TMEM16A inh	ANO1 activ	CHT PAM	Kir21 block	Rce1 inhib	CHT block
Cc1ccc(CNC(=O)[C@H](C)N2C(=O)N3CCc4c([nH]c5ccccc45)[C@@]3(C)C2=O)cc1	i	i	i	-0.64	nt	i
Cc1cccc(C(=O)Nc2nnc(Cc3ccccc3)s2)c1	i	i	i	0.29	i	i
Cc1c(Cc2ccc3c(c2)OCO3)sc(NC(=O)c2ccc3ccccc3c2)c1C(N)=O	i	nt	i	-0.55	i	-6.6*
Cc1noc(C)c1C(=O)Nc1cc(Cl)ccc1N1CCOCC1	nt	i	nt	nt	nt	nt
CNS(=O)(=O)c1c(C)cc(C)c(N(C)S(=O)(=O)c2ccccc2)c1C	i	i	i	-1.1	i	i
CCCCc1nc2ccccc2c(N)c1CCC (tested in a mixture with another compound)	i	i	i	-8.3*	i	i
COC(=O)C1=CNC=C(C(=O)OC)C1c1cccc2ccccc12	i	i	i	0.57	+	i
CSc1cccc(NC(=O)C2CCCN(S(=O)(=O)c3cnc[nH]3)C2)c1 (stereo not drawn)	nt	-12*	nt	nt	nt	nt
COc1cc2c(cc1OC)C(c1cccs1)N(C(=O)c1ccncc1)CC2 (stereo not drawn)	i	i	i	0.63	i	i
C[C@H](CCC(=O)O)[C@H]1CC[C@H]2[C@@H]3CC[C@@H]4C[C@H](O)CC[C@]4(C)[C@H]3C[C@H](O)[C@]12C	i	i	i	-0.1	i	-6.5*
Cc1ccc(Cn2c(=N)n(CC(O)c3ccco3)c3ccccc32)cc1 (stereo not drawn)	i	i	i	-5*	i	i
Fc1ccccc1CNCCC(Cc1ccccc1)c1ccc2c(c1)OCO2 (stereo not drawn)	i	i	i	-8.7*	i	i
CCCC(c1nnnn1Cc1cccs1)N1CCN(C2CCCC2)CC1 (stereo not drawn)	i	i	6.3*	0.85	i	i
CC(=O)Nc1ccc(Nc2nc3ccccc3nc2NS(=O)(=O)c2ccc(Cl)c([N+](=O)[O-])c2)cc1	nt	i	nt	nt	nt	nt
CC(OC(=O)c1ccc(NC(=O)CC#N)cc1)C(=O)Nc1ccc(Oc2ccccc2)cc1 (stereo not drawn)	i	i	i	0.72	i	i
O=C(NCc1ccco1)c1sc(=S)n2c1[nH]c(=O)c1ccccc12	100*	i	i	0.77	i	i
COc1ccc(Nc2cc(C)c3c(O)cccc3n2)cc1	i	i	i	-13*	i	i
C#CCOCCOCCOCCNc1nc(N2CCN(C(=O)CCCCCCCCCCNC(=O)[C@H]([C@@H](C)CC)n3cc(CCCCCN)nn3)CC2)nc(N2CCN(C(=O)CCCCCCCCCCNC(=O)[C@H]([C@@H](C)CC)n3cc(CCCCN=C(N)N)nn3)CC2)n1	i	-28*	i	nt	nt	i
CCOC(=O)c1ccc(S(=O)(=O)N2CCN(Cc3cc4c(cc3O)OCO4)CC2)cc1	nt	i	nt	nt	nt	nt
O=C(Nc1ccn(Cc2ccc(Cl)cc2)n1)c1ccccc1	25*	i	i	-0.08	i	i
Cc1nn(-c2ccccc2)c(Cl)c1/C=N/NC(=O)c1ccccc1NS(=O)(=O)c1cccs1	100*	i	i	-0.31	i	i

Screening data: PubChem, several laboratories
